Screening results from PubChem BioAssay.
An excerpt weighted towards active compounds, which were near 2.3% of everything screened.
MCL1-BIM inh: inhibitors of human MCL1 binding to BIM-BH3 peptide; Q07820; GST-MCL1 / FITC-Bim-BH3 fluorescence polarization; inhibition, % at 10.9 µM; hit rate 0.68% among 320,000; AID 2057;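 active = inhibition above the mean inhibition of all tested compounds plus 3 SD, set per campaign, cut at about 40% in these data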;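 note: 0% = DMSO wells and 100% = unlabeled Bim-BH3 peptide control; higher means more loss of mP so more displacement of Bim peptide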
Target sequence (Q07820 whole entry, looked up): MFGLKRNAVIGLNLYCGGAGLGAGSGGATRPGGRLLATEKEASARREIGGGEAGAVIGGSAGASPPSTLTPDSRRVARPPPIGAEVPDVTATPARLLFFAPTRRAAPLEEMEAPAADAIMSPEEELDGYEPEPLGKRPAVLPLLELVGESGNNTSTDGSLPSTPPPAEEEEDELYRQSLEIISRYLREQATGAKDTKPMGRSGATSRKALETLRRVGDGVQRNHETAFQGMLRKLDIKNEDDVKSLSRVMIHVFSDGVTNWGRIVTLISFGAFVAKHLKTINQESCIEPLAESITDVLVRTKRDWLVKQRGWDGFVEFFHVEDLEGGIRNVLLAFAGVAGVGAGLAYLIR
Mcl1 Noxa PPI: disrupts binding of human Mcl-1 to Noxa peptide; TR-FRET Mcl-1/Noxa peptide binding, 2 h; inhibition, % at 21.7 µM; hit rate 1.5% among 220,000; AID 1022;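 active = compounds that cut the protein-peptide binding signal by more than 50% relative to plate controls in a single-dose test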;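 note: His-tagged Mcl-1 with rhodamine Noxa BH3 peptide and terbium anti-His antibody; 0% = Mcl-1 plus Noxa peptide wells and 100% = peptide-only wells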
Mcl1-Bid inh: Mcl-1/Bid interaction inhibition. Q07820. TR-FRET Mcl-1/Bid-Dy647 peptide binding, 1536-well. inhibition, % at 21.7 µM. hit rate 0.97% among 220,000. AID 1021;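 active = compounds that cut the binding signal by more than half at the single screening dose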;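 note: His-tagged Mcl-1 with europium anti-His antibody binding Bid BH3 peptide; 0% = Mcl-1 plus peptide wells and 100% = peptide-only wells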
Mcl-1 Bim block: disrupts Bim peptide binding to human Mcl-1. Bead-based flow cytometry, Bim peptide-Mcl-1 binding. hit rate 0.1% among 190,000. Q07820. inhibition, % at 10 µM; in the data active = inhibition above about 40%;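 note: 0% = no compound tracer wells and 100% = peptide blocker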
GLD-1 RNA inh: GLD-1-TGE RNA interaction inhibition (C. elegans) | Q17339 | purified GLD-1 + fluorescein TGE RNA, fluorescence polarization | inhibition, % at 5.96 µM | hit rate 0.44% among 320,000;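 active = percent inhibition above a per-plate cutoff, the plate mean of test compounds plus 3 SD, cut at about 30% in these data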;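 note: 0% = DMSO wells with GLD-1 and probe and 100% = wells lacking GLD-1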
BCLXL inh: blocks human Bcl-xL binding to Bim BH3 peptide | Q07817 | GST-Bcl-xL / FITC-Bim BH3 peptide fluorescence polarization | inhibition, % at 10.9 µM | hit rate 0.7% among 320,000;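 active = inhibition above the mean of all tested compounds plus 3 SD, cutoff set per campaign, cut at about 30% in these data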;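 note: 0% = DMSO wells and 100% = unlabeled Bim-BH3 peptide competitor; inhibitors lower millipolarization by displacing the labeled peptide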
Target sequence (Q07817 whole entry, looked up): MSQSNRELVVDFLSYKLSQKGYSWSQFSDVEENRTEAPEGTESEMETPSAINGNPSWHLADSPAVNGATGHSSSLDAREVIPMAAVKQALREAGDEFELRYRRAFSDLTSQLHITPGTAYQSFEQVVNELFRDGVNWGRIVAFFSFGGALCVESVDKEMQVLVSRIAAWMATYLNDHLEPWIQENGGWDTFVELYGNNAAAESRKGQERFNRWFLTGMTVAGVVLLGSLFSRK
* = called active by the depositor; . = no result given; ! = a repeat was not active.

SMILES	MCL1-BIM inh	Mcl1 Noxa PPI	Mcl1-Bid inh	Mcl-1 Bim block	GLD-1 RNA inh	BCLXL inh
Cc1nnc(Sc2cc(NCCO)c([N+](=O)[O-])c3nonc23)s1	.	77*	-89	5	.	.
Cc1ccccc1OCCCC(=O)Nc1ccc(N2CCOCC2)cc1	0	51*	-27	35	-7	4
N#C/C(=C(/O)c1ccc(Cl)c([N+](=O)[O-])c1)c1nc2ccccc2[nH]1	7	66*	25	.	3	3
CC(O)CN(CCC(N)=O)CCC(N)=O (centres undefined)	0	15	52*	-1	-1	1
Cc1nc(SCC(=O)Nc2nc3ccccc3s2)c(C#N)c(C)c1C	-9	17	-35	-6	1	-1
O=c1c(O)c(-c2ccc(O)cc2O)oc2cc(O)cc(O)c12	.	103*	-42	3	.	.
Cc1ccc(C(=O)NCC(=O)OC(C)C(=O)Nc2ccc(N(C)C)cc2)cc1C (centres undefined)	-2	71*	-60	1	5	4
O=c1c2c(nc3cc(-c4ccc(F)cc4)[nH]n13)CCCC2	9	52*	-24	0	1	7
Cc1ccc(-n2c(N)c(C(=O)Nc3c(C)n(C)n(-c4ccccc4)c3=O)c3nc4ccccc4nc32)cc1	-18	32	2	-34	6	-6
COc1cccc(/C=N/NC(=O)C(=O)N/N=C/c2cccc(OC)c2O)c1O	.	59*	-71	3	.	.
COc1ccc(-c2nnn(Cc3ccccc3)n2)cc1OC	-6	.	.	.	6	0
N=c1ccn2c(n1)OC1C(O)C(CO)OC12 (centres undefined)	-1	-13	-18	.	1	3
CCOC(=O)c1sc(NC(=O)CSc2nnc(-c3ccco3)n2CC)c(C(=O)OCC)c1C	9	64*	6	-3	-4	6
O=C(COc1ccccc1)Nc1c2c(nn1-c1ccccc1)CS(=O)(=O)C2	-24	.	.	.	-19	-11
CN(c1ccc(F)cc1)S(=O)(=O)c1ccc2[nH]cc(C(=O)O)c(=O)c2c1	4	12	58*	0	4	5
Clc1ccc2c(c1)C1OCCC1C(c1ccco1)N2 (centres undefined)	31	15	-20	2	27	32*
CC(=O)C12C3C4C(C5C1C3C5(Br)C41OCCO1)C21OCCO1 (centres undefined)	-3	5	-11	-1	2	-2
O=C(Cc1csc(N2CCOCC2)n1)N/N=C/c1ccc(O)c(O)c1O	.	85*	-40	2	.	.
Cc1ccc(N=C2NC(=O)S/C2=C\c2ccco2)cc1	26	83*	48	0	-4	23
Cc1ccc(C(=O)COC(=O)CN2C(=O)C3C4CC(C(Br)C4Br)C3C2=O)cc1 (centres undefined)	1	.	.	.	2	8
O=C(Nc1ccc(C(F)(F)F)cc1)C1CCN(c2cnccn2)CC1	-4	.	.	.	-9	2
Cc1ccc(F)c(NC(=O)/C(C#N)=C(\O)c2ccc(C(C)(C)C)cc2)c1	2	2	-8	-3	2	8
COc1ccc(NS(=O)(=O)c2cccc(C(=O)NNC(=O)c3ccc(O)c(Cl)c3)c2)cc1	6	.	.	.	-2	4
O=S(=O)(c1ccc(Oc2ccc(-c3nnco3)cc2)nc1)N1CCC(Cc2ccccc2)CC1	-5	-75	59*	-1	1	0
O=C(COC(=O)CNC(=O)c1cccc([N+](=O)[O-])c1)NCc1ccco1	1	-2	-36	-1	-10	-1
SMILES	MCL1-BIM inh	Mcl1 Noxa PPI	Mcl1-Bid inh	Mcl-1 Bim block	GLD-1 RNA inh	BCLXL inh
O=C(NCCN1CCCCC1)c1ccc(Oc2cc(Cl)cc(Cl)c2)o1	2	-4	3	.	-6	-1
C=CCn1c(O)c(C2=c3ccccc3=NC2=O)sc1=Nc1ccc(O)cc1	5	52*	-15	.	-1	10
O=C(c1ccco1)N1CCn2cccc2C1c1ccccc1 (centres undefined)	-3	0	-58	-2	1	-1
Cc1cc(C)c2oc(C(=O)Nc3ccc(S(=O)(=O)Nc4nccs4)cc3)cc(=O)c2c1	10	83*	-152	.	6	10
COC(=O)CCC(=O)OC1(C)C(=O)C2=CN(Cc3ccco3)C(c3ccc(OC)cc3)=CC2=C(Br)C1=O (centres undefined)	49*	.	.	.	44*	52*
O=C(COCC(=O)NCc1ccccc1)NCc1ccccc1	-2	4	-19	49*	5	0
Clc1ccccc1OCCN1CCCCC1	5	16	20	-3	3	5
COc1cccc(N2CC(NC(=O)C(=O)c3c(C)[nH]c4ccccc34)CC2=O)c1 (centres undefined)	-3	.	.	.	6	2
C#CCOCCOCCOCCNc1nc(N2CCN(C(=O)[C@H](Cc3cc4ccccc4[nH]3)n3cc([C@@H](N)C(C)CC)nn3)CC2)nc(N2CCN(C(=O)[C@H](Cc3cc4ccccc4[nH]3)n3cc([C@@H](N)Cc4ccc(O)cc4)nn3)CC2)n1 (some centres undefined)	-1	61*	85*	0	-11	-16
CN(CC(=O)Nc1cccc(F)c1)C(=O)CCCNC(=O)c1ccc(Cl)cc1	1	.	.	.	9	7
COc1ccc(C(=O)O)cc1NC(=S)NC(=O)c1ccc(-c2ccc(Cl)cc2)o1	.	75*	10	0	.	.
COc1ccc(C2NC(=O)NC(O)(C(F)(F)F)C2C(=O)c2ccc(F)cc2)cc1 (centres undefined)	4	1	-6	-2	7	5
CCOC(=O)[C@H]1[C@H]2COc3ccc(OC)cc3[C@@H]2N2C(=O)CN(Cc3ccc(F)cc3)C(=O)[C@@]12C	1	.	.	.	-3	1
COc1ccc(N(Cc2cc3cc(OC)ccc3[nH]c2=O)C(=O)C2CCCO2)cc1 (centres undefined)	1	11	-12	-1	-2	-1
Cc1cc(/C=C2\SC(=S)NC2=O)c(C)n1-c1cccc(O)c1	-79	53*	-41	.	-70	-42
O=C(COc1ncnc2cc([N+](=O)[O-])ccc12)NCc1ccc2c(c1)OCO2	9	60*	12	6	8	3
CN1CCN(CC(=O)Nc2ccc(OC(F)(F)F)cc2)CC1	-3	.	.	.	-6	0
CCOC(=O)C1=C(C)N(C)C(=O)NC1c1cc2c(cc1[N+](=O)[O-])OCO2 (centres undefined)	18	51*	8	1	-1	23
CN(C)S(=O)(=O)c1ccc(C(=O)NCC[N+]2(C)CCCCCC2)o1	-10	.	.	.	3	-8
Cc1ccc(S(=O)(=O)CCNC(=O)Cc2ccccc2)cc1	-1	-2	96*	-2	5	5
Cc1cccc(OCC(=O)Nc2ccc(N3CCCC3)cc2)c1C	14	62*	-24	20	-2	4
Cc1ccc(SCC(=O)OC(C)C(=O)NC2CCCCC2C)c(C)c1 (centres undefined)	-3	.	.	.	-2	-2
CCCCOc1ccc(C(=O)NNC(=O)c2cnccn2)cc1OC	.	.	.	.	-3	.
CC(C)CSC1=NSC2=NC(=O)/C(=C\c3coc4ccccc4c3=O)C(=N)N12	23	15	5	.	-195	80*
CCOC(=O)C1=NNC2(c3ccc(C)cc3)C(=O)N(c3ccccc3)C(=O)C12 (centres undefined)	-4	18	-8	.	-3	6
